# Test results from PubChem BioAssay AID2665 (Vanderbilt High Throughput Screening Facility, 2010).
# Calls of active or inactive are those of the source. No rule for the calls is given here.
# How the values were obtained:
# [1] = target: Muscarinic acetylcholine receptor M1 (Rattus norvegicus) (UniProt P08482); experiment: M5 positive allosteric modulators, analog testing, SAR follow-up, CHO cells, calcium, ACh EC10, single 30 µM (AID 2665); details: rat M1 potentiation, CHO calcium; at 30 µM; stronger effect = higher value;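 also: 100% = response to a maximal acetylcholine concentration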
# [2] = target: Muscarinic acetylcholine receptor M5 (Homo sapiens) (UniProt P08912); experiment: as above; details: CHO hM5 calcium flux, ACh EC10 potentiation; at 30 µM; stronger effect = higher value
# Muscarinic acetylcholine receptor M5 (Homo sapiens), sequence (P08912 whole entry, looked up): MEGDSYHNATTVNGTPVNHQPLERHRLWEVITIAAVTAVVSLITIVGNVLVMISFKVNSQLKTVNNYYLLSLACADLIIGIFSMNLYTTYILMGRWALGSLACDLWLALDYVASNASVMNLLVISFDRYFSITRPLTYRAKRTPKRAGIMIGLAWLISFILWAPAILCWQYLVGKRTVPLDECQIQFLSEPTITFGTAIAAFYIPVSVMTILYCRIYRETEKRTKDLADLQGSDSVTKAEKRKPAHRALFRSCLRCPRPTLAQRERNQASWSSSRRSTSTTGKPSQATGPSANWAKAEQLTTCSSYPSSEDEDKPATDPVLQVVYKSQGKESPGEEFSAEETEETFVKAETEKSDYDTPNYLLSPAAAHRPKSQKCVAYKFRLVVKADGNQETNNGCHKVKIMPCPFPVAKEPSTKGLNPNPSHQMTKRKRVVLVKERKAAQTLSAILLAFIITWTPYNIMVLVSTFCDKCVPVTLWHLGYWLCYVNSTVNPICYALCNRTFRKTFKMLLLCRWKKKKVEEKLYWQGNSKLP
smiles,measurement,setting,value
Cc1cccc2c1N(Cc1ccc(F)cc1F)C(=O)C2=O,% ACh max response,[1],32.6%
same,% ACh max response,[2],33.8% (inactive)
O=C1C(=O)N(Cc2ccccc2F)c2ccc(F)cc21,% ACh max response,[1],40.1%
same,% ACh max response,[2],46.2% (active)
Cc1ccc2c(c1)C(=O)C(=O)N2Cc1ccc(C(F)(F)F)cc1,% ACh max response,[1],22.9%
same,% ACh max response,[2],35.5% (inactive)
COc1ccc(CN2C(=O)C(=O)c3cc(F)ccc32)cc1,% ACh max response,[1],41.1%
same,% ACh max response,[2],38.3% (active)
O=C1C(=O)N(Cc2ccccc2C(F)(F)F)c2c(Cl)ccc(Cl)c21,% ACh max response,[1],21.1%
same,% ACh max response,[2],16% (inactive)
COc1cccc(CN2C(=O)C(=O)c3cc(C)ccc32)c1,% ACh max response,[1],14.5%
same,% ACh max response,[2],29.6% (inactive)
O=C1C(=O)N(Cc2ccccc2C(F)(F)F)c2c(F)cccc21,% ACh max response,[1],41.3%
same,% ACh max response,[2],30.9% (active)
COc1cccc(CN2C(=O)C(=O)c3cc(F)ccc32)c1,% ACh max response,[1],32.3%
same,% ACh max response,[2],41.6% (active)
O=C1C(=O)N(Cc2c(F)cccc2F)c2c(Cl)ccc(Cl)c21,% ACh max response,[1],16.4%
same,% ACh max response,[2],12.2% (inactive)
COc1cccc(CN2C(=O)C(=O)c3cc(Cl)ccc32)c1,% ACh max response,[1],16.9%
same,% ACh max response,[2],27.9% (inactive)
O=C1C(=O)N(Cc2ccc(OC(F)(F)F)cc2)c2c(Cl)ccc(Cl)c21,% ACh max response,[1],16%
same,% ACh max response,[2],23.2% (inactive)
O=C1C(=O)N(Cc2c(F)cccc2F)c2ccc(F)cc21,% ACh max response,[1],27.6%
same,% ACh max response,[2],31.1% (inactive)
O=C1C(=O)N(Cc2ccc(Br)cc2)c2c(Cl)cccc21,% ACh max response,[1],29.9%
same,% ACh max response,[2],44.3% (active)
COc1cccc(CN2C(=O)C(=O)c3cccc(Cl)c32)c1,% ACh max response,[1],46.9%
same,% ACh max response,[2],38.7% (active)
Cc1ccc2c(c1)C(=O)C(=O)N2Cc1ccc(Br)cc1,% ACh max response,[1],19%
same,% ACh max response,[2],24.1% (inactive)
